KKLEB cytotox – CF airway cell cytotoxicity counter-screen; KKLEB CF airway cells viability, ATPlite luminescence, overnight; active compounds read low; cells stimulated with P. aeruginosa culture filtrate; activity change (cytotoxicity), % at 5 µM; 0.36% of 360,000 active; AID 602141;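 active = corrected activity change at or below -50% at 5 µM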
TWEAK Fn14 block – inhibitors of TWEAK-Fn14 interaction signaling; inhibition, % at 10 µM; TWEAK-stimulated Fn14 reporter cells, luciferase luminescence, 8 h; 2% of 360,000 active; AID 1159606; in the data active = inhibition above about 50%
Peg3 promoter – inhibitors of Peg3 promoter. inhibition, % at 20 µM. AID 588405. HeLa PEG-Prom luciferase reporter, luminescence, overnight. 1.7% of 360,000 active;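 active = inhibition of at least 50% at 20 µM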
HIF-2a block – inhibitors of HIF-2a; 786-0 RCC cells HIF-2a reporter, luciferase luminescence, overnight; inhibition, % at 18.8 µM; 0.72% of 360,000 active; AID 624352;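 active = inhibition of the luminescence signal of 40% or more relative to plate controls, in a single-dose primary screen at 18.75 µM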
TROY signal inh – inhibitors of TROY-dependent NF-kB signaling | Q293 LMP1-TROYcd NF-kB luciferase reporter, 4 h | AID 1347056 | 0.98% of 360,000 active | inhibition, % at 10 µM;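 active = compounds whose plate-normalised and pattern-corrected inhibition of the luciferase reporter signal at the single screening dose is 50% or more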
CF NFkB block – blocks PAF-induced NF-kB reporter in cystic fibrosis cells | inhibition, % at 5 µM | AID 588850 | 0.86% of 360,000 active | KKLEB NF-kB-GFP reporter, GFP fluorescence overnight;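 active = at least 50% inhibition at 5 µM, scaled per plate between neutral and stimulator controls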;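 also: PAF is a Pseudomonas aeruginosa culture filtrate used as stimulus; plate controls were PAF-stimulated DMSO wells for no effect and unstimulated DMSO wells for full effect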
Mdm2 MdmX conf – Mdm2/MdmX (human) interaction inhibition, confirmed | 99% of 740 active | AID 504601 | shares compounds with HIF-2a block | inhibition, % at 8 µM | SaOS-2 split-luciferase Mdm2/MdmX complementation, luminescence;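 active = mean inhibition of the luminescence signal across two replicates at or above 26 percent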
Target sequence (O15151 whole entry, looked up): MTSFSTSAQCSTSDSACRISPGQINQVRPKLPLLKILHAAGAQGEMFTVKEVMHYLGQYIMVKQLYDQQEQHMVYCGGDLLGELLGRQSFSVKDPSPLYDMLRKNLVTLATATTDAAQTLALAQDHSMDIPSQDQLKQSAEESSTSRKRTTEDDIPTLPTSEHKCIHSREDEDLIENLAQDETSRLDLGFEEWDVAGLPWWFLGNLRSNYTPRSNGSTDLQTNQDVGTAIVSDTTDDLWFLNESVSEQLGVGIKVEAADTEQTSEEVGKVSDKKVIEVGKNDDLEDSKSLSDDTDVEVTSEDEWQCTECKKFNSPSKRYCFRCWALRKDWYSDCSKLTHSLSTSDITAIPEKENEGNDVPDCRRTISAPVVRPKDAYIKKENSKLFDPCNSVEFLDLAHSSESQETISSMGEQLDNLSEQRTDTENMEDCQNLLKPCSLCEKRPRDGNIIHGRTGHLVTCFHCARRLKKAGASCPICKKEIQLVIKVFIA
Target sequence (Q00987 whole entry, looked up): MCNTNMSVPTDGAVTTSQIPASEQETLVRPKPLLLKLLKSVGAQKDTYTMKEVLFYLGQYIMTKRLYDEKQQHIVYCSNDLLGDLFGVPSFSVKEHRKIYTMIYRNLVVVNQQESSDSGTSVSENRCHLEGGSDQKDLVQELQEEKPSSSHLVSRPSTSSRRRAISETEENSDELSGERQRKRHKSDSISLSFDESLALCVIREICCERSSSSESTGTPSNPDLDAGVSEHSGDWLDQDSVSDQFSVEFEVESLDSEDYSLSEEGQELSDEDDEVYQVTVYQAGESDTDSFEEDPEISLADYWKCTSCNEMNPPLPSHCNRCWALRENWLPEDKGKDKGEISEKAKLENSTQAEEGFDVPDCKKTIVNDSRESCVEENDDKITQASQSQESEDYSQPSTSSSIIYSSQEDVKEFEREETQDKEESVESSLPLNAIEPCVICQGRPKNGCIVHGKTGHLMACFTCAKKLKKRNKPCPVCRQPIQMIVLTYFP
HIF-2a conf – HIF-2a inhibition, single concentration confirmation | shares compounds with HIF-2a block | 786-0 RCC cells, HIF-2a luciferase reporter luminescence, overnight | inhibition, % at 18.8 µM | 56% of 1,800 active;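 active = mean inhibition across four replicates of at least 40 percent at the single tested concentration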
HIF-1a counter – counter-screen for HIF-2a inhibitors: HIF-1a inhibition in MiaPaCa-2 cells | shares compounds with HIF-2a block | MiaPaCa-2 HIF-1a luciferase reporter, desferoxamine, overnight | inhibition, % at 18.8 µM | 72% of 1,800 active | AID 651589;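 active = mean inhibition of the reporter signal across four replicates at the single tested dose of 50% or more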
Active calls of the source: *; nt = not tested or not shown. Rows were chosen to be rich in hits. Some 4% of all compounds tested hit in one or more screens of this group.

SMILES	KKLEB cytotox	TWEAK Fn14 block	Peg3 promoter	HIF-2a block	TROY signal inh	CF NFkB block	HIF-2a conf	HIF-1a counter	others
Cc1ccc(C(=O)NCCN2CCC(n3c(=O)[nH]c4ccccc43)CC2)cc1C	nt	3	nt	-14	-13	nt	nt	nt
Cc1ccc2sc(N(CCCN(C)C)C(=O)CCS(=O)(=O)c3ccccc3)nc2c1C	-81*	63*	108*	88*	-22	92*	24	77*
O=C(CCl)N1c2ccccc2OCC1c1ccccc1 (stereo not given)	-3	-21	47	2	-8	-8	nt	nt
CCOc1ccc(NC(=O)CCCc2cc(-c3ccc(OCC)cc3)on2)cc1	-15	-20	-11	4	-6	-11	nt	nt
CS(=O)(=O)c1ccc2nc(NC(=O)c3ccco3)sc2c1	-11	37	-147	-132	-28	25	nt	nt
Nc1ccccc1C=C1Cc2ccccc2C1=O	-7	44	-244	-211	-9	-59	nt	nt
Cc1ccc(-c2csc(NC(=O)c3cc([N+](=O)[O-])ccc3N3CCOCC3)n2)cc1	-16	-27	-6	-7	26	21	nt	nt
COc1cc(NC(=O)c2ccccc2)c(OC)cc1NC(=O)CN1C(=O)N(C)C2(CCCCC2)C1=O	-11	-7	-3	-2	-11	21	nt	nt
COc1ccccc1-c1cc2nc(C)c(CCC(=O)NCc3ccc(F)cc3)c(C)n2n1	9	-4	8	35	-7	9	nt	nt
CCSc1nc(-c2ccccc2)nc(C(Cl)Cl)n1	-15	41	102*	71*	-3	14	61*	105*
COc1cc(OC)cc(-c2cc3nc(C)c(CCC(=O)NCc4ccccc4)c(C)n3n2)c1	2	66*	21	69*	46	3	79*	87*
COc1ccc(N2CC(C(=O)N/N=C/c3c[nH]c4ccccc34)CC2=O)cc1 (stereo not given)	0	1	28	14	22	6	nt	nt
Cc1ccc(C(=O)OC(C)C(=O)NC2CCCCC2)cc1S(=O)(=O)N1CCCCC1 (stereo not given)	-16	0	2	2	-7	29	nt	nt
CC1(C)CC[C@]2(C(=O)O)CC[C@]3(C)C(=CC[C@@H]4[C@@]5(C)CC[C@H](O[C@@H]6O[C@H](C(=O)O)[C@@H](O)[C@H](O[C@@H]7OC[C@H](O)[C@H](O)[C@H]7O)[C@H]6O)C(C)(C)[C@@H]5CC[C@]43C)[C@@H]2C1	-95*	-77	59*	55*	87*	88*	94*	52*
Cn1nnnc1Sc1ncnc2scc(-c3ccc([N+](=O)[O-])cc3)c12	-63*	92*	102*	92*	54*	71*	97*	100*	Mdm2 MdmX conf=103*
Cc1ccc(Oc2c(C(N)=O)cc([N+](=O)[O-])cc2[N+](=O)[O-])cc1	-95*	41	106*	94*	-1	85*	74*	102*	Mdm2 MdmX conf=102*
CCc1ccc(C(=O)NNC(=O)C2CC(=O)N(c3ccc4c(c3)OCCO4)C2)cc1 (stereo not given)	7	19	-6	5	-1	-18	nt	nt
COc1cc(C(=O)O)ccc1OCc1ccncc1	14	12	0	12	12	-1	nt	nt
Oc1cccc(Nc2nc(N3CCOCC3)nc(N3CCOCC3)n2)c1	-27	-11	7	49*	17	38	24	76*
Cc1cc(C(=O)CN2C(=O)C(=O)N(Cc3ccccc3)C2=O)c(C)n1-c1ccccc1F	-8	16	17	7	-6	-10	nt	nt
CC(C)(C)c1ccc(Oc2ccc(NC(=O)c3ccccc3C(=O)O)cn2)cc1	-12	35	12	56*	15	10	51*	35
Cc1ccccc1NC(=O)/C=C/c1ccc([N+](=O)[O-])s1	-59*	95*	107*	86*	-34	66*	68*	104*
COc1ccc(-n2nnnc2S(=O)(=O)CC(=O)N2CCCCC2)cc1	-54*	96*	103*	90*	57*	83*	18	-5
